Bioassay records as filed in PubChem.
Tau fibril ThT = tau fibrillization inhibition (ThT binding). P10636. recombinant tau K18 P301L, heparin-induced fibrillization, ThT fluorescence. hit rate 2.1% among 270,000. AID 1460. Potency, µM (highest dose often 57.4 µM), for the others: at the highest dose activity, negative = inhibition, most hits filed as inhibitors; also: nearly all actives have a fitted effect of over 55% in size
Target sequence (P10636 561-689 P618L limits assumed): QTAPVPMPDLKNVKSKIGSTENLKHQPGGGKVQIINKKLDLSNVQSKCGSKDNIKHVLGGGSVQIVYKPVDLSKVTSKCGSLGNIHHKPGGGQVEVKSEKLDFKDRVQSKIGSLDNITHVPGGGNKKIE
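Aggregation was driven by heparin (20 uM final) acting on recombinant tau […] bearing P301L in 100 mM sodium acetate pH 7; fibrils were detected with Thioflavin T.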
JMJD2E inh = inhibitors of human JMJD2E histone demethylase; B2RXH2; JMJD2E catalytic domain, FDH-coupled NADH fluorescence (FDH is formaldehyde dehydrogenase); Potency, µM (highest dose often 57.1 µM), for the others: top-dose activity change, negative = inhibition, actives largely listed as inhibitors; hit rate 1.6% among 230,000; active = well fitted inhibition curve with a large enough effect, not every such curve was filed as active; inconclusive = small, poorly fitted or top-dose-only effect, or another doubt; inactive = no such curve, though single readings can be large or run the other way;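 also: 0% = wells with enzyme and -100% = buffer wells without enzyme; nearly all actives have a fitted effect of over 50% in size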
Target sequence (B2RXH2 1-337 limits assumed): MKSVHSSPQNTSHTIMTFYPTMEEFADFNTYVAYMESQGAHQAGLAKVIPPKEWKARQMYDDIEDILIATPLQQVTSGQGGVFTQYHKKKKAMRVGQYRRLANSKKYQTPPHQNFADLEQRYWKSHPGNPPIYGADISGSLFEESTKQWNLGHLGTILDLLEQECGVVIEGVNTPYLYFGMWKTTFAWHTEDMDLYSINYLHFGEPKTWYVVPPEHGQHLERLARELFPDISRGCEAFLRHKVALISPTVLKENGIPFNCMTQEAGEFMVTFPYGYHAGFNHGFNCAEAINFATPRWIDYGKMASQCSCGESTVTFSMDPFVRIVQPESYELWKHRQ
Tau FP inhib = tau fibrillization inhibition (FP). hit rate 0.39% among 280,000. Potency, µM (top dose mostly 57.7 µM), for the others: top-dose activity, negative = inhibition, usual class: inhibitors. K18 P301L tau heparin fibrillization, Alexa594 FP, 6 h. AID 1468; also: nearly all actives have a fitted effect of over 55% in size
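Quantitative HTS format: compounds meet 15 uM recombinant K18 P301L tau and Alexa 594-tau tracer in 100 mM sodium acetate pH 7; 20 uM heparin triggers fibrillization at 37 C over 6 hr; FP gives the signal.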
Tau fluor cs = counter-screen for tau fibril formation inhibitors; tau K18 P301L (four-repeat tau fragment) Alexa594 fluorescence, heparin fibrillization; Potency, µM (series often up to 57.7 µM), for inactives: top-dose activity change, negative = decrease; hit rate 0.93% among 280,000; AID 1463; also: nearly all actives have a fitted effect of over 55% in size
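Human K18 P301L tau (15 uM unlabeled plus 0.24 uM Alexa 594-labeled, final) in 100 mM sodium acetate pH 7 was mixed with compound and 20 uM heparin and incubated 6 hr at 37 C.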
RGS12 GoLoco inh = RGS12 GoLoco-Gai1 interaction inhibition | Gai1:RGS12 GoLoco peptide FP, rhodamine, 10 min | hit rate 0.44% among 230,000 | AID 880 | Potency, µM (titrated, usually from 61.6 µM), without a hit: at the highest dose activity, negative = inhibition, hits mostly inhibitors; active = well fitted inhibition curve with a large enough effect, not every such curve was filed as active; inactive = no such curve, though single readings can be large or run the other way; also: nearly all actives have a fitted effect of over 30% in size
* = called active by the depositor; ? = inconclusive; . = no result shown; [ ] = dose if it differs, or a comment. Sampled rows, rich in hits. Any-hit rate of the full collection: about 3.4%. Unless noted, calls follow the shape of the dose curve; as a rule, active = well fitted curve in the direction sought with a large enough effect; inconclusive = small, poorly fitted or top-dose-only effect, or another doubt; inactive = no such curve, though single readings can be large; an effect the other way counts as inactive or inconclusive. Unless noted, % is scaled to controls: 0 for no effect and ±100 for the full control effect; potency is read from the fitted curve at half-maximal effect.

SMILES	Tau fibril ThT	JMJD2E inh	Tau FP inhib	Tau fluor cs	RGS12 GoLoco inh
CCN(CC)[C@@H](C)CN1c2ccccc2Sc2ccccc21	.	7.9µM*	.	.	6%[21.6 µM]
CCc1ccc(N2CCn3c2nc2c3c(=O)n(CCc3ccccc3)c(=O)n2C)cc1	-2%	.	-5%	-21%	.
CCOC(=O)c1ccc(N/N=C/c2cc(Br)cc([N+](=O)[O-])c2O)cc1	0.45µM*	5%	-6%	0.71µM*[quencher]	9%
Cc1ccc(N=Cc2nc(/C=C/c3cccc([N+](=O)[O-])c3)oc2O)cc1	1.4µM*	-7%	12%	-16%	-8%
COc1ccc(OC)c(/C=N/N(C)c2ccccc2)c1	13µM*	3%	5%	11µM*[quencher]	-13%
Cc1[nH]c2c(ccc3ccccc32)c1C1C(CCN)C1(C)C (stereo not drawn)	?	?	?	16µM*[quencher]	13%
CCc1c(O)c2c(c(O)c1C(C)=O)C(=O)c1c(cc(O)c(C(=O)O)c1C(=O)O)C2=O	.	.	.	.	-8%[14.2 µM]
CCN(C(=O)c1ccc2c(c1)N(Cc1cccc(Cl)c1)C(=O)c1ccccc1S2=O)c1ccccc1 (stereo not drawn)	-7%	.	8%	0%	.
Cc1ccc(C(=O)/C=C/c2c[nH]c3ccccc23)cc1	?	?	-14%	14µM*[quencher]	15%
CCCCCCCc1ccc(-c2ccc(O)cc2)nc1	?	-3%	?	14µM*[quencher]	-3%
C/C(=N/Nc1ccc(C(=O)O)cc1)c1ccc(O)c(O)c1O	11µM*	8.9µM*	?	-22%	-1%
CN1C(=O)N(C)C2(c3ccccc3)NC(=O)NC12c1ccccc1 (stereo not drawn)	-3%	-3%	5%	1%	-1%
O=c1cc(-c2ccccc2)[nH]n1-c1nc2ccccc2[nH]1	25µM*	?	?	?	37%
COc1cc(NC(=O)CSc2cc(=O)n(C)c3ccccc23)cc(OC)c1OC	-8%	.	-5%	-28%	.
CC(=O)NC(=O)COC(=O)c1ccc2ncsc2c1	-6%	-1%	-5%	-2%	0%
Cc1ccc(OCC(=O)NNc2c3ccccc3nc3ccccc23)cc1	13µM*	?	8%	14µM*[quencher]	-1%
O=C(/C=C/c1ccc(S(=O)(=O)N2CCOCC2)cc1)NC(=S)Nc1ccc(N2CCOCC2)cc1	25µM*	5%	7%	?	-7%
COc1cc(/C=C(/C#N)c2nc(-c3cc4ccccc4oc3=O)cs2)ccc1O	4.5µM*	.	15%	?	.
O=C1c2cccc3c(N4CCCCC4)ccc(c23)C(=O)N1c1ccccc1O	?	12%	2%	-21%	21%
Cc1[nH]n(-c2ccc(Br)cc2)c(=O)c1C=Nc1ccc(S(=O)(=O)Nc2nccs2)cc1	16µM*	18%	-13%	?	9%
CN1CCc2c(sc3c2C(=O)NC(c2cccs2)N3)C1 (stereo not drawn)	13µM*	?	?	-18%	31%
COc1ccc2c(c1)c(/C=N/Nc1nc3ccccc3[nH]1)c(C)n2C	22µM*	?	?	28µM*[quencher]	18%
Nc1ccccc1SC1CC(=O)N(c2ccc3c(c2)OCCO3)C1=O (stereo not drawn)	.	1%	-1%	?	5%
COc1ccc(Nc2cc(C(=O)NCCCN(C)C3CCCCC3)c3ccccc3n2)cc1	?	.	?	11µM*[quencher]	.
O=C(Nc1ccc(F)cc1)Nc1cc(OCC(F)(F)F)cc(OCC(F)(F)F)c1	-4%	-4%	8.9µM*	?	8%
SMILES	Tau fibril ThT	JMJD2E inh	Tau FP inhib	Tau fluor cs	RGS12 GoLoco inh
COc1ccccc1NC(=O)N1CCN(c2nnc(C)c3c(C)n(-c4ccccc4)nc23)CC1	3%	.	1%	11%	.
Cc1cccc2c1[nH]c1nc(N/N=C\c3ccco3)nnc12	6.3µM*	3%	-7%	-28%	1%
COc1ccc(Nc2ncc(C(=O)Nc3cccc(Cl)c3)c3ccccc23)cc1	?	.	9%	8.9µM*[quencher]	.
CCOc1cccc(/C=C2\NC(=S)N(c3ccccc3)C2=O)c1O	14µM*	5%	5%	?	113%
CCN1CCN(c2cc(C)c3cc(NC(=O)Cc4ccccc4OC)ccc3n2)CC1	-9%	?	?	-4%	-3%
Cc1[nH]c2ccccc2c1/C=N/Nc1ccc([N+](=O)[O-])cc1	0%	0%	4%	-1%	.
BrC(=C\c1ccccc1)/C=N/Nc1nc2ccccc2[nH]1	25µM*	3%	-9%	?	11%
COc1ccc(-c2csc(NC3=NCCCCC3)n2)cc1	?	6%	19%	-27%	9%
O=C(O)c1cc(O)c2c(c1)C(=O)c1cc(O)cc(O)c1C2=O	7.1µM*	-19%	-6%	?	14%
Cc1ccc(O)c(N=NC2=C(O)CC(C)(C)CC2=O)c1	?	0.56µM*	-3%	-13%	-3%
CC(=O)C1=C(c2ccccc2)N(C(C)=O)n2c(C)nnc2S1	11µM*	-2%	?	-17%	4%
CN1/C(=C\C(=S)NC(=O)c2ccccc2Cl)C(C)(C)c2ccccc21	11µM*	-3%	5%	-4%	105%
O=C(CSc1ncn[nH]1)CSc1ncn[nH]1	-13%	3.5µM*	-5%	-10%	3%
Cc1cc(=O)n2[nH]c(=O)c(N=Nc3ccccc3)c2[nH]1	14µM*	-6%	7%	-13%	8%
O=C1CC(c2ccco2)CC(O)=C1C=NCCO (stereo not drawn)	-4%	-11%	-2%	3%	.
Cc1c2cnn(CC(=O)N3CCN(c4ccc(F)cc4)CC3)c(=O)c2c(C)n1Cc1ccccc1F	?	.	-1%	-12%	.
COc1ccc(CCC(=O)NCc2nc3cccnc3n2Cc2ccccc2)cc1	4%	.	5%	-3%	.
CC1=NN(C(N)=S)C(=O)C1N=Nc1c(C)cc(C)cc1C (stereo not drawn)	4.5µM*	5%	3%	-21%	10%
O=C1c2ccccc2-c2onc3ccc(NCc4ccco4)c1c23	3.2µM*	-9%	25µM*	4.5µM*[quencher]	11µM*
Cc1ccccc1NC(=O)CSc1ccc(-c2cccs2)nn1	-4%	.	-8%	-18%	.
CCN(CC)CCN(C(=O)c1ccco1)c1nc2ccc(F)cc2s1	7%	.	-4%	8%	.
CCOC(=O)C1=C(CS(=O)(=O)c2cccc(C(F)(F)F)c2)NC(=O)NC1c1cccc(OC)c1 (stereo not drawn)	-10%	.	4%	-19%	.
COc1ccc(-c2[nH]c3ccccc3c2SCCNC(=O)c2ccccc2)cc1	-1%	3%	2%	-3%	7%
O=C(N/N=C/c1cc([N+](=O)[O-])ccc1O)C1CC1	-17%	28µM*	1%	-8%	-5%
O=C(O)c1ccccc1N[C@H](c1ccccc1)c1ccc2cccnc2c1O	.	.	.	.	10%[14.2 µM]
COC(=O)C1=C(C)N(CCc2ccc(OC)c(OC)c2)C(=O)/C1=C\N(C)C	14µM*	-6%	?	-26%	13%
CC(O)CNc1nc2sc3c(c2c(=O)n1CCc1ccccc1)CCCCC3 (stereo not drawn)	?	-14%	12%	10µM*[quencher]	10%
CCN1C(c2ccccc2)=C(c2ccccc2)S/C1=C/C=C1\SC(=S)N(C)C1=O	?	1%	-7%	3.2µM*[fluorescent]	11%
Cc1ccc2scc(N3CCN(c4ccccc4)CC3)c(=O)c2c1	4µM*	.	-5%	-30%	.
CC(CC1C(C#N)=C(N)SC(N)=C1C#N)c1ccccc1 (stereo not drawn)	?	22µM*	-10%	-15%	169%
